Where “and” joins values, the source holds several entries; their conditions need not be identical. Identical values can stand only once. Inconclusive results are not listed. A number with no mark means an inactive call. Calls of active or inactive are those of the source. Calls follow the shape of the dose curve; as a rule, active = well fitted curve in the direction sought with a large enough effect; inconclusive = small, poorly fitted or top-dose-only effect, or another doubt; inactive = no such curve, though single readings can be large; an effect the other way counts as inactive or inconclusive.
biological target: Furin (Homo sapiens) (UniProt P09958); test: Furin counterscreen qHTS for Zika virus inhibitors (AID 1347149); details: furin enzymatic counterscreen, fluorogenic substrate; series mostly up to 57.5 µM; activity change, negative = inhibition: at the top concentration; also: nearly all actives have a fitted effect of over 70% in size;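 as to activity change, negative = inhibition: purified recombinant full-length human furin enzyme at 5 nM; fluorescence gain from furin cutting a BOC-RVRR-AMC peptide substrate over 15 min; top concentration of the series differs between compounds; plate controls were no-inhibitor control for no effect and no-enzyme control for full effect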
Sequence (P09958 whole entry, looked up): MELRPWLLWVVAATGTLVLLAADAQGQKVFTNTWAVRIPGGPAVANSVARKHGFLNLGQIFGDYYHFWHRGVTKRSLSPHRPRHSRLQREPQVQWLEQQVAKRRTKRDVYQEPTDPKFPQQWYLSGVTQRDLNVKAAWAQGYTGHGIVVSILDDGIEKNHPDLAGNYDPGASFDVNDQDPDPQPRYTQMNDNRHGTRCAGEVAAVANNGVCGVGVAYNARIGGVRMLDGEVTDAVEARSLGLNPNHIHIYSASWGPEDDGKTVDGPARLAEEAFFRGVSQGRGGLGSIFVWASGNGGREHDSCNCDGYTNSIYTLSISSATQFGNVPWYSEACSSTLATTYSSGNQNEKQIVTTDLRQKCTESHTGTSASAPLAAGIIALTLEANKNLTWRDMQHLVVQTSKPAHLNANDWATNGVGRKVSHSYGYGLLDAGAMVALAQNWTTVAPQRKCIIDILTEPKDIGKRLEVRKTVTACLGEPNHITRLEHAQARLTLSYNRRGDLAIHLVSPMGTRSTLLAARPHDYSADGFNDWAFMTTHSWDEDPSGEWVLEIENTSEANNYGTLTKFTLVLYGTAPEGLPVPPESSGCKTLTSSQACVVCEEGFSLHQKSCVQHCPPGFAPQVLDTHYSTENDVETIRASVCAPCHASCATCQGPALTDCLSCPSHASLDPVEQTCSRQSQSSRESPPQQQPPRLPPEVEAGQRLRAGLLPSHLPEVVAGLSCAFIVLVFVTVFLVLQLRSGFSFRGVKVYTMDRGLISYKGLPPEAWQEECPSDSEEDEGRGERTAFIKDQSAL
In short: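 Counterscreen measures cleavage of 2 microM BOC-RVRR-AMC, below its ~15 microM Km, by 5 nM full-length human furin at pH 7.0 after a 15-min compound preincubation. Inhibition derives from the 15-min fluorescence increase at 37C.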
Potency is read from the fitted curve at half-maximal effect.

Compound | Potency | activity change, negative = inhibition
NC(=O)c1ccc2nc(-c3ccc(Oc4ccc(Cl)cc4)cc3)[nH]c2c1 | 34 µM (active) | 
O=c1c(O)c(-c2ccc(O)cc2)oc2cc(O)cc(O)c12 |  | 7.29%
CC=CCC(C)C(O)C1C(=O)NC(CC)C(=O)N(C)CC(=O)N(C)C(CC(C)C)C(=O)NC(C(C)C)C(=O)N(C)C(CC(C)C)C(=O)NC(C)C(=O)NC(C)C(=O)N(C)C(CC(C)C)C(=O)N(C)C(CC(C)C)C(=O)N(C)C(C(C)C)C(=O)N1C (stereo not given) | 0.0152 µM (active) | 
C[C@H](NC(=O)C(=O)Nc1ccccc1C(C)(C)C)C(=O)N[C@@H](CC(=O)O)C(=O)COc1c(F)c(F)cc(F)c1F |  | -1.65%
CS(=O)c1ccc(-c2nc(-c3ccc(F)cc3)c(-c3ccncc3)[nH]2)cc1 (stereo not given) | 24.1 µM (active) and 21.5 µM (active) | 
COc1ccc2cc(-c3nc(-c4ccc(S(C)=O)cc4)[nH]c3-c3ccncc3)ccc2c1 (stereo not given) | 3.83 µM (active) | 
CC1CCC(C(=O)N(c2cc(C#CC(C)(C)C)sc2C(=O)O)C2CCC(O)CC2)CC1 (stereo not given) |  | 0.33%
Cc1ccn(-c2ccc(-c3ncco3)cc2)c(=O)c1-c1ccc2nc(N)ncc2c1 | 21.5 µM (active) | 
NC(=O)c1cccc2[nH]c(-c3ccc([C@H]4CCCN4)cc3F)nc12 | 21.5 µM (active) | 
CC1(C)CCC(CN2CCN(c3ccc(C(=O)NS(=O)(=O)c4ccc(NCC5CCOCC5)c([N+](=O)[O-])c4)c(Oc4cnc5[nH]ccc5c4)c3)CC2)=C(c2ccc(Cl)cc2)C1 | inactive | 
O=C(O)c1c(Cl)c(Cl)c(Cl)c(Cl)c1-c1c2cc(I)c(=O)c(I)c-2oc2c(I)c(O)c(I)cc12 |  | 3.93% [at 114 µM]

test system: Zika virus NS2B-NS3 protease (unlinked); test: Optimization of GU AMC qHTS for Zika virus inhibitors: Unlinked NS2B-NS3 protease assay (AID 1347151); details: recombinant ZIKV NS2B-NS3 protease, fluorogenic AMC substrate; series mostly up to 52.5 µM; activity change, negative = inhibition: at the top concentration; also: nearly all actives have a fitted effect of over 80% in size;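 as to activity change, negative = inhibition: 0% = no-inhibitor control and -100% = no-enzyme control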
In short: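 Noncovalent NS2B hydrophilic domain–NS3 protease complex (25 nM final) in 10 mM Tris-HCl pH 8.0, 0.01% Tween 20; AMC substrate, room temperature 15 min (~20% conversion); fluorescence change normalized, 4-parameter Hill fit.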

Compound | activity change, negative = inhibition [%] | Potency
COc1ccc(Cc2nccc3cc(OC)c(OC)cc23)cc1OC | -11.1 | 
CCn1cc(C(=O)O)c(=O)c2ccc(C)nc21 | 3.35 | 
O=C(NCCN1CCOCC1)c1ccc(Cl)cc1 | -1.45 | 
CCN(CC)C(=O)c1ccc(O)c(OC)c1 | 0.913 | 
CC(=O)N[C@@H](CS)C(=O)O | 3.91 | 
CC(=O)c1ccc(S(=O)(=O)NC(=O)NC2CCCCC2)cc1 | 5.02 | 
Cc1cccc(C)c1OCC(C)N (stereo not given) | 1.18 | 
CC=CCC(C)C(O)C1C(=O)NC(CC)C(=O)N(C)CC(=O)N(C)C(CC(C)C)C(=O)NC(C(C)C)C(=O)N(C)C(CC(C)C)C(=O)NC(C)C(=O)NC(C)C(=O)N(C)C(CC(C)C)C(=O)N(C)C(CC(C)C)C(=O)N(C)C(C(C)C)C(=O)N1C (stereo not given) | 31 | 
CC(C)(C)c1ccc(C(O)CCCN2CCC(C(O)(c3ccccc3)c3ccccc3)CC2)cc1 (stereo not given) | -3.89 | 
C[C@H](NC(=O)C(=O)Nc1ccccc1C(C)(C)C)C(=O)N[C@@H](CC(=O)O)C(=O)COc1c(F)c(F)cc(F)c1F | 7.64 | 
O=C1NCC2(CCN(CCc3ccccc3)CC2)O1 | -2.3 | 
Clc1ccc(C(c2ccc(Cl)cc2)n2cc[n+](CC(OCc3ccc(Cl)cc3Cl)c3ccc(Cl)cc3Cl)c2)cc1 (stereo not given) | -17.5 | 
NCCS | 2.89 | 
O=c1c(-c2ccc(O)cc2)coc2cc(O)ccc12 |  | 29.9 µM (active)
C[N+](C)(C)CCCCCC[N+](C)(C)C |  | inactive

test system: Zika virus NS2B-NS3 protease (linked construct); test: Confirmatory screen NINDS AMC qHTS for Zika virus inhibitors (AID 1347152); details: Purified linked NS2B-NS3, AMC substrate fluorescence; also: nearly all actives have a fitted effect of over 70% in size
From the text: Assay Submitters (PI): Avindra Nath, Ph.D., National Institute of Neurological Disorders and Stroke (NINDS), Bethesda, MD Radhakrishnan Padmanabhan, Ph.D., Georgetown University (GU), Washington D.C. Zika Virus causes congenital defects, including microcephaly and is associated with Guillain-Barre syndrome, eningoencephalitis and myelitis in infected adult. […] Using a target-based approach, we hope to establish a screening paradigm to uncover novel, cell-active NS2B-NS3 protease (Zika Virus) specific inhibitors from NCATS' collection of small molecules using qHTS. […] Four assay panel was created to identify potential Zika Virus inhibitors. Namely, (1) GU unlinked NS2B-NS3 AMC tagged protease qHTS, (2) GU unlinked NS2B-NS3 Rhodamine tagged protease qHTS, (3) NINDS linked NS2B-NS3 AMC tagged protease qHTS, (4) NINDS linked NS2B-NS3 Rhodamine tagged protease qHTS. Active compounds were re-acquired and re-screened to confirm inhibition. Inhibitors were further screened against various confirmatory and counterscreens in dose response format. Early Translation Branch (ETB) National Center for Advancing Translational Sciences (NCATS), Rockville, MD National Institute of Health (NIH), Bethesda, Maryland
Materials: For the linked assay, Nath lab (NINDS) provided the purified linked NS2B-NS3 protease which is consists of hydrophilic domain of NS2B linked to the NS3 protease domain by a flexible (-[…]-) linker. Control compound aprotinin is obtained from Thermo Scientific (#78432; Waltham, Massachusetts). NS2B-NS3 AMC substrate (Bz-Nle-Lys-Arg-Arg-AMC; Nle-KRR-AMC) purchased from Bachem (#I-1995; Torrance, CA). Ac-VKTGKR-AMC purchased from Genscript or Bachem, Ac-FAAGKR-AMC purchased from Genscript, Ac-GLVKRR-AMC purchased from Genscript, Ac-LKKR-AMC purchased from Genscript. NINDS AMC linked NS2B-NS3 protease qHTS protocol: Briefly, 3 microL of Zika virus linked NS2B-NS3 protease (1 nM for linked final concentration), in assay buffer (10 mM Tris-HCl pH 8.0 with 0.01% Tween 20) was dispensed into a 1,536-well solid-bottom black plate (Greiner Bio One, Monroe, NC). Twenty-three nL of compounds (final concentration range 7.28 nM to 114 microM) or control Aprotinin (final concentration range 3.47 nM to 114 microM) were transferred via Wako Pin-tool (Wako Automation, Richmond, VA). Samples were incubated (room temperature, protected from light) for 15 minutes followed by a 1 microL AMC substrate addition of (final concentration of 10 microM; Km = 18.3 µM). Plates were then read immediately on a ViewLux High-throughput CCD imager (PerkinElmer, Waltham, MA) equipped with standard UV fluorescence optics (340(30) nm excitation, 450(20) nm emission) then incubated (room temperature, protected from light) for 15 minutes (~20% conversion). The change in fluorescence intensity over the 15-minute reaction period was normalized against no-inhibitor and no-enzyme controls and the resulting percent inhibition data were fitted to a 4-parameter Hill equation. Aprotinin was used as the intraplate control.

Compound | Potency
NC(=O)c1ccc2nc(-c3ccc(Oc4ccc(Cl)cc4)cc3)[nH]c2c1 | 34.1 µM (active)
CS(=O)c1ccc(-c2nc(-c3ccc(F)cc3)c(-c3ccncc3)[nH]2)cc1 (stereo not given) | 24.1 µM (active)
COc1ccc2cc(-c3nc(-c4ccc(S(C)=O)cc4)[nH]c3-c3ccncc3)ccc2c1 (stereo not given) | 17.1 µM (active)
NC(=O)c1cccc2[nH]c(-c3ccc([C@H]4CCCN4)cc3F)nc12 | 27.1 µM (active)
CC1(C)CCC(CN2CCN(c3ccc(C(=O)NS(=O)(=O)c4ccc(NCC5CCOCC5)c([N+](=O)[O-])c4)c(Oc4cnc5[nH]ccc5c4)c3)CC2)=C(c2ccc(Cl)cc2)C1 | 6.07 µM (active) and 10.8 µM (active)

test system: Zika virus NS2B-NS3 protease (unlinked complex); test: Confirmatory screen GU AMC qHTS for Zika virus inhibitors (AID 1347153); details: Recombinant NS2B-NS3 protease, AMC substrate fluorescence;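 also: enzyme at 25 nM with substrate at 10 µM below its Km of 18.3 µM; nearly all actives have a fitted effect of over 70% in size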
In short: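 Unlinked NS2B-NS3 complex (25 nM) in 10 mM Tris-HCl pH 8.0, 0.01% Tween 20 preincubated 15 min with compound, then 10 microM Bz-Nle-KRR-AMC (Km 18.3 µM). Fluorescence change over 15 min, normalized, Hill-fitted.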

Compound | Potency
CS(=O)c1ccc(-c2nc(-c3ccc(F)cc3)c(-c3ccncc3)[nH]2)cc1 (stereo not given) | 21.5 µM (active)
COc1ccc2cc(-c3nc(-c4ccc(S(C)=O)cc4)[nH]c3-c3ccncc3)ccc2c1 (stereo not given) | 17.1 µM (active)
Cc1ccn(-c2ccc(-c3ncco3)cc2)c(=O)c1-c1ccc2nc(N)ncc2c1 | 30.4 µM (active)
CC1(C)CCC(CN2CCN(c3ccc(C(=O)NS(=O)(=O)c4ccc(NCC5CCOCC5)c([N+](=O)[O-])c4)c(Oc4cnc5[nH]ccc5c4)c3)CC2)=C(c2ccc(Cl)cc2)C1 | 8.57 µM (active)

test system: Zika virus NS2B-NS3 protease; test: Primary screen GU AMC qHTS for Zika virus inhibitors (AID 1347154); details: Zika NS2B-NS3 unlinked protease, AMC fluorogenic substrate; series mostly up to 54.1 µM; activity change, negative = inhibition: at the top concentration; also: nearly all actives have a fitted effect of over 70% in size;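 as to activity change, negative = inhibition: 0% = no-inhibitor control and -100% = no-enzyme control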
In short: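 Fluorogenic AMC-substrate cleavage by noncovalent NS2B-NS3 protease complex (25 nM, pH 8.0 Tris buffer with Tween 20) followed for 15 minutes at room temperature (~20% conversion). Percent inhibition from ex340/em450 signal change, fitted by 4-parameter Hill equation.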

Compound | Potency | activity change, negative = inhibition [%]
CCn1cc(C(=O)O)c(=O)c2ccc(C)nc21 | inactive | 
O=C(NCCN1CCOCC1)c1ccc(Cl)cc1 |  | 2.65
CCN(CC)C(=O)c1ccc(O)c(OC)c1 |  | -2.81
CC(=O)N[C@@H](CS)C(=O)O |  | 1.8
NC(=O)c1ccc2nc(-c3ccc(Oc4ccc(Cl)cc4)cc3)[nH]c2c1 | 24.1 µM (active) | 
CC(=O)c1ccc(S(=O)(=O)NC(=O)NC2CCCCC2)cc1 |  | -4.56
Cc1cccc(C)c1OCC(C)N (stereo not given) | inactive | 
O=c1c(O)c(-c2ccc(O)cc2)oc2cc(O)cc(O)c12 |  | -10.5
O=c1[nH]cnc2c1ncn2[C@H]1CC[C@@H](CO)O1 |  | 6.55
CC=CCC(C)C(O)C1C(=O)NC(CC)C(=O)N(C)CC(=O)N(C)C(CC(C)C)C(=O)NC(C(C)C)C(=O)N(C)C(CC(C)C)C(=O)NC(C)C(=O)NC(C)C(=O)N(C)C(CC(C)C)C(=O)N(C)C(CC(C)C)C(=O)N(C)C(C(C)C)C(=O)N1C (stereo not given) |  | 11.5
C=C1C(=O)[C@@]23C(CC[C@@H]1[C@H]2O)[C@@]12CO[C@]3(O)[C@@H](O)[C@@H]1C(C)(C)CC[C@@H]2O (stereo not given in full) |  | 15.5
CC(C)(C)c1ccc(C(O)CCCN2CCC(C(O)(c3ccccc3)c3ccccc3)CC2)cc1 (stereo not given) |  | -12.1
COc1ncc(-c2ccc3nccc(-c4ccnnc4)c3c2)cc1NS(=O)(=O)c1ccc(F)cc1F |  | -2.02
C[C@H](NC(=O)C(=O)Nc1ccccc1C(C)(C)C)C(=O)N[C@@H](CC(=O)O)C(=O)COc1c(F)c(F)cc(F)c1F |  | 4.16
O=C1NCC2(CCN(CCc3ccccc3)CC2)O1 |  | -2.36
CC[C@@H]1C=C(C)C[C@H](C)C[C@H](OC)[C@H]2O[C@@](O)(C(=O)C(=O)N3CCCC[C@@H]3C(=O)O[C@H](C(C)=C[C@@H]3CC[C@H](Cl)[C@H](OC)C3)[C@H](C)[C@@H](O)CC1=O)[C@H](C)C[C@H]2OC |  | -0.395
CS(=O)c1ccc(-c2nc(-c3ccc(F)cc3)c(-c3ccncc3)[nH]2)cc1 (stereo not given) | 26.7 µM (active) and 17.5 µM (active) | 
O=C(O)c1ccc(-c2cc3cccnc3c(-c3ccc4nonc4c3)n2)cc1 |  | 7.8
COc1ccc2cc(-c3nc(-c4ccc(S(C)=O)cc4)[nH]c3-c3ccncc3)ccc2c1 (stereo not given) | 17.1 µM (active) | 
NCCS |  | 2.02
CC(=O)Oc1cc2c(s1)CCN(C(C(=O)C1CC1)c1ccccc1F)C2 (stereo not given) |  | -5.86
CCCCCCCCCCCC1=C(O)C(=O)C=C(O)C1=O |  | 15.9
Cc1ccn(-c2ccc(-c3ncco3)cc2)c(=O)c1-c1ccc2nc(N)ncc2c1 | 21.5 µM (active) | 
CNC1CCC(N(Cc2cccc(-c3ccncc3)c2)C(=O)c2sc3c(F)ccc(F)c3c2Cl)CC1 (stereo not given) |  | 3.22
C[N+](C)(C)CCCCCC[N+](C)(C)C |  | 0.28
NC(=O)c1cccc2[nH]c(-c3ccc([C@H]4CCCN4)cc3F)nc12 | 24.1 µM (active) | 
CC(=NNC(=S)N1CCC1)c1ccccn1 |  | 3.93
O=C1NC(=O)C(=Cc2ccc3c(c2)OC(F)(F)O3)S1 |  | -12.1
Cc1[nH]c(C=C2C(=O)Nc3ccc(S(=O)(=O)Cc4c(Cl)cccc4Cl)cc32)c(C)c1C(=O)N1CCC[C@H]1CN1CCCC1 |  | -6.39
O=C(O)c1ccc(-c2c[nH]c3ncc(-c4ccccc4)cc23)cc1C1CCCC1 |  | -1.33

Reference: PubChem BioAssay (NCATS)
